From PubChem BioAssay
Most compounds without a hit are left out; they make up all but 19% or so of the library.
IL-1B inflam inh: qHTS for Inhibitors of Inflammasome Signaling: IL-1-beta AlphaLISA Primary Screen; activity change, % at 57.5 µM; 4.7% of 360,000 active; THP-1 LPS/ATP IL-1B secretion, AlphaLISA, 16 h; active compounds read low; in the data active = activity change below about -50%; inconclusive = mostly about -30% to -49%
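Secreted IL-1B measured by AlphaLISA bead assay after 16 h compound exposure of THP-1 cells; compounds (final up to 57.5 uM) added 1 h before LPS (250 ng/mL) and ATP (1.25 mM) stimulation; lower signal means less secretion.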
DT40 TDP1 CPT: qHTS for Inhibitors of human tyrosyl-DNA phosphodiesterase 1 (TDP1): qHTS in cells in presence of CPT | Potency, µM (titrated, usually from 46.2 µM), inactives show top-dose activity change, negative = growth inhibition, actives largely listed as inhibitors | 12% of 420,000 active | chicken DT40 Tdp1-/-;hTDP1 cells + 20 nM CPT, ATP luminescence, 48 h | AID 686979, 2013; also: potency is read from the fitted curve at half-maximal effect; nearly all actives have a fitted effect of over 55% in size
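Chicken DT40 Tdp1-/- cells complemented with human TDP1, 400 cells/well, exposed to compounds plus 20 nM camptothecin for at least 48 h at 37 C; viability read as ATP content by CellTiter-Glo luminescence.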
HT1080NT lethal: qHTS for induction of synthetic lethality in tumor cells producing 2HG: qHTS for the HT-1080-NT fibrosarcoma cell line; HT-1080-NT fibrosarcoma viability, CellTiter-Glo ATP luminescence, 48 h; Potency, µM (doses to about 46.1 µM), for inactives: at the highest dose activity, negative = less viability, actives largely listed as cytotoxic; 1.6% of 360,000 active; AID 686970, 2013;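 also: NT is the 2HG producing partner of a matched IDH1 knockdown line; potency is read from the fitted curve at half-maximal effect; 0% = DMSO-treated cells and -100% = media-only wells without cells; nearly all actives have a fitted effect of over 55% in size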
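Toxicity toward the 2HG-producing NT line was scored as %Activity, normalised to DMSO and no-cell wells, from CellTiter-Glo luminescence after 48 hours' treatment.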
DT40 TDP1 no CPT: qHTS for Inhibitors of human tyrosyl-DNA phosphodiesterase 1 (TDP1): qHTS in cells in absence of CPT | DT40 Tdp1-/- hTDP1 cells, no CPT, ATP luminescence, 48 h | Potency, µM (highest dose often 46.2 µM), without a hit: at the highest dose activity change, negative = growth inhibition, hits mostly inhibitors | 15% of 420,000 active; also: potency is read from the fitted curve at half-maximal effect; nearly all actives have a fitted effect of over 55% in size
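Growth of hTDP1-complemented DT40 Tdp1-knockout cells is measured by ATP luminescence after at least 48 hr compound exposure at 37 °C, with DMSO substituting for the 20 nM CPT used in the parallel screen.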
HT1080 IDH1KD tx: qHTS for induction of synthetic lethality in tumor cells producing 2HG: qHTS for the HT-1080-IDH1KD cell line; 2% of 360,000 active; HT-1080 IDH1 knockdown viability, ATP luminescence, 48 h; AID 686971, 2013; Potency, µM (highest dose often 46.1 µM), without a hit: at the top dose activity, negative = toxicity, most hits filed as cytotoxic;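 also: potency is read from the fitted curve at half-maximal effect; 0% = DMSO wells and -100% = cell-free medium wells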
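IDH1KD HT-1080 cells, 750/well, RPMI + 5% FBS; compound pinned after 2 h settling; 48 h, 37 °C; CellTiter-Glo luminescence; % activity normalised to DMSO and no-cell wells; curves fitted, classed by r2 and efficacy.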
* = called active by the depositor; u = inconclusive; x = not tested or not shown. Unless noted, calls follow the shape of the dose curve; as a rule, active = well fitted curve in the direction sought with a large enough effect; inconclusive = small, poorly fitted or top-dose-only effect, or another doubt; inactive = no such curve, though single readings can be large; an effect the other way counts as inactive or inconclusive. Unless noted, % is scaled to controls: 0 for no effect and ±100 for the full control effect.

SMILES	IL-1B inflam inh	DT40 TDP1 CPT	HT1080NT lethal	DT40 TDP1 no CPT	HT1080 IDH1KD tx
COc1cc(NS(=O)(=O)c2cc(Br)cc3c2N(C(C)=O)C(C)C3)cc(OC)c1 (centres undefined)	x	13µM*	x	18.4µM*	x
O=C(NCc1ccccc1)c1csc(-c2cccnc2)n1	u	u	-13.3%	5.8µM*	-13.2%
COc1cc(CC(=O)Nc2sc3c(c2C(N)=O)CCCC3)cc(OC)c1OC	56.5	u	-18.7%	u	u
COC(=O)c1ccc(NC(=S)NCCc2cccc(C)c2)cc1	180.9	u	9.4%	u	0.2%
CC1CC(C)CN(C2CCCCC2NS(=O)(=O)c2ccc(Cl)cc2)C1 (centres undefined)	45.4	u	-3.6%	23.1µM*	-9.6%
Cc1ccc(NCc2nnc(SCC(=O)N3c4ccccc4Sc4ccccc43)o2)c(C)c1	-16.4	u	3.1%	u	-1.0%
C[n+]1cccc(Br)c1	x	4.3%	x	-17.9%	x
CN=c1scc(C)n1/N=C/c1ccc(O)cc1O	-3.5	u	-14.3%	u	-19.7%
CCC/C=C/c1ccc(CN2C(C(C)C)C(=O)N(Cc3cn(CC4CCCCC4)nn3)CCS2(=O)=O)cc1 (centres undefined)	-11.6	16.4µM*	u	11.6µM*	u
CC1CC(C)CN(S(=O)(=O)c2ccc(C(=O)Nc3nnc(C4CC4)o3)cc2)C1 (centres undefined)	50.0	u	-17.5%	u	-6.5%
CN(Cc1ccccc1)S(=O)(=O)c1ccc(Cl)c(C(=O)NCc2ccc3c(c2)OCO3)c1	-2.8	u	-5.6%	u	-11.4%
COc1ccc(-c2cc(NC=O)c3ncc(-c4cccc(C(C)=O)c4)n3c2)cc1	53.1	u	-28.4%	18.4µM*	u
COC(=O)[C@H](C)NC(=O)NC1CCN(Cc2ccccc2)CC1	-17.1	-17.3%	-7.8%	-2.5%	0.3%
COc1cccc(NC(=O)CN(C)S(=O)(=O)c2cccs2)c1	x	4.2%	x	-21.4%	x
CCN(CC)c1ncnc2c1ncn2Cc1c(Cl)cccc1Cl	-8.2	u	-26.9%	u	u
COC(=O)[C@@]12C[C@@H](CC(=O)N3CCN(C(=O)c4ccco4)CC3)C(=O)N(Cc3ccc4c(c3)OCO4)C1=CCC(C)(C)C2	u	18.4µM*	-21.8%	20.6µM*	-9.7%
Fc1ccc(OCCCCCN2CCCC2)cc1	-1.0	-20.2%	-15.2%	-5.3%	-26.4%
Cc1ccc(S(=O)(=O)N2CCC(C(=O)NCCC3=CCCCC3)CC2)c(C)c1	-17.9	u	7.7%	u	5.4%
COc1ccc(Br)cc1C(=O)N/N=C/c1ccc2c(c1)n(C)c(=O)n2C	0.9	24.2%	-1.1%	4.7%	-10.7%
COc1ccc(CNC(=O)Cc2csc(NC(=O)Nc3ccccc3OC)n2)cc1	u	u	-2.9%	14.6µM*	-15.4%
CCN1CCN(CCCNC(=O)Cn2nc(C)n3c(cc4c(OC)cccc43)c2=O)CC1	x	2.0%	x	-3.8%	x
O=C(NCCC1=CCCCC1)C(=O)NCC(c1ccco1)N1CCN(c2ccc(F)cc2)CC1 (centres undefined)	8.5	u	-14.5%	u	-1.1%
O=C(NCCCN1CCCCCC1)C(c1ccccc1)C1CCCCC1 (centres undefined)	x	u	x	16.4µM*	x
CC(=O)c1ccc(C(=O)Nc2ccc(N3CCOCC3)cc2)cc1	-20.0	9.6%	15.8%	9.2%	24.7%
Cc1cc2ncn(CC3CC3(Cl)Cl)c2cc1C (centres undefined)	20.1	u	-26.2%	u	-27.5%
SMILES	IL-1B inflam inh	DT40 TDP1 CPT	HT1080NT lethal	DT40 TDP1 no CPT	HT1080 IDH1KD tx
Cc1ccc2nc(NC(=O)c3cccc(-c4cc5ccccc5oc4=O)c3)sc2c1	31.5	14.6µM*	u	23.1µM*	u
COc1ccccc1C(=O)Nc1cc(-c2cccc(Br)c2)nn1-c1ccccc1	x	14.6µM*	x	7.31µM*	x
COCOc1ccc(/C=C/C(=O)c2c(O)cc(OCOC)cc2OCOC)cc1	u	u	-9.5%	u	-12.4%
Cc1ccc(Cl)cc1N1CCN(S(=O)(=O)c2ccc3c(c2)CCN3C(=O)C2CCC2)CC1	x	0.5%	x	0.0%	x
Cc1cc(C)cc(Oc2nc(C(F)(F)F)nc3ccccc23)c1	12.2	18.4µM*	u	20.6µM*	u
CCOC(=O)c1ccc(N2C(=O)C3C(C2=O)C(C(=O)c2ccc(Cl)cc2)N2CCCC32)cc1 (centres undefined)	-66.1*	14.6µM*	u	20.6µM*	u
COc1ccc(/C=N/NC(=O)c2ccco2)cc1Cn1nc(C)cc1C	18.9	-2.3%	2.6%	-21.1%	8.6%
CCN1C(=O)C(=CC=CN(C)c2ccccc2)SC1=S	-13.0	u	10.1%	u	10.6%
O=C(CSCC(=O)OCn1nnc2ccccc2c1=O)Nc1ccc(Cl)cc1	13.1	20.6µM*	2.7%	u	-1.9%
COc1ccc(N2CCN(Cc3cc4c(cc3O)CCC4)CC2)cc1	4.2	25.9µM*	2.0%	20.6µM*	-10.2%
O=C1CC(C(F)(F)F)=NN1	x	11.3%	20.9%	-4.7%	13.9%
Cc1ccc(-n2cc(-c3ccccc3)c3c(NN4CCOCC4)ncnc32)cc1	-14.6	20.6µM*	-0.5%	23.1µM*	-0.1%
Cc1ccn2c(=O)cc(COc3ccc(NC(=O)COc4ccc(C)c(C)c4)cc3)nc2c1	x	-0.1%	x	2.8%	x
Cc1nn(-c2ccccc2)c2sc(C(=O)Nc3cccc(O)c3)cc12	x	u	x	23.1µM*	x
Cc1ccc(O)c(C(=O)c2cc(C(=O)NCCc3ccccc3)c(=O)n(CCc3ccccc3)c2)c1	-3.2	u	8.0%	16.4µM*	1.1%
CC(=O)N1CCN(c2ccc(NC(=O)COc3ccc(Cl)cc3Cl)cc2)CC1	u	23.1µM*	-7.5%	18.4µM*	-25.7%
O=C(Nc1ccc(N2CCOCC2)cc1)C1(c2ccc(Cl)cc2)CCC1	-22.4	-27.8%	-5.9%	u	-4.9%
